Laboratory results published in PubChem BioAssay.

How the values were obtained:
[1] = test system: Human papillomavirus type 1a protein E7 (residues 44-93); assay: small molecules binding HPV E7 44-93 – biochemical, small-molecule microarray, residues 44-93, 635 nm fluorescence, primary screen (AID 1108); settings: fluorescence 635 nm, higher = more signal;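 further: E7 fragment applied at 1 µg/mL in TBST for 1 h at 4 C; score combines spot fluorescence with its signal to noise ratio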
[2] = hepatitis C replication reporter changes, two-sided – Huh7 cells, luciferase reporter, HCV replication inhibitor project, primary screen (AID 1109); settings: Huh7 HCV replicon luciferase reporter, 48 h; higher = more signal;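 further: huh7 hepatoma cells harbouring a luciferase neomycin HCV replicon reporter; luciferase luminescence as measure of HCV replicon replication; test concentration not given here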
[3] = molecular target: Left-right determination factor 2 (Homo sapiens) (UniProt O00292); assay: small molecules binding LEFTY2 protein – biochemical, small-molecule microarray, 635 nm fluorescence scan, primary screen (AID 1110); settings: higher = more signal
[4] = molecular target: Calmodulin-1 (Homo sapiens) (UniProt P0DP23); assay: small molecules binding calmodulin-1 with EGTA – biochemical, small-molecule microarray, Cy5-labelled CALM1, profiling panel (AID 1111); settings: Cy5-CALM1 binding fluorescence, higher = more signal;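 further: labelled calmodulin applied in Tris saline Tween buffer holding calcium plus EGTA and DTT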
[5] = molecular target: Calmodulin-1 (Homo sapiens) (UniProt P0DP23); assay: small molecules binding Ca-loaded calmodulin-1 – biochemical, small-molecule microarray, Cy5-labelled CALM1, plus calcium, artefact control for SMM control-protein annotation, profiling panel (AID 1112); settings: Cy5-CALM1 binding fluorescence, higher = more signal;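 further: score merges spot fluorescence with signal to noise from triplicate slides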
[6] = probe aWnt5a binding to arrayed compounds – biochemical, biotinylated probe, 635/667 nm fluorescence, primary screen (AID 1113); settings: small-molecule microarray, higher = more signal;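 further: score merges 667 nm fluorescence intensity with signal-to-noise per printed feature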
[7] = probe aShh binding to arrayed compounds – biochemical, biotinylated probe, 635/667 nm fluorescence, primary screen (AID 1114); settings: small-molecule microarray, higher = more signal;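 further: probe is biotin-labelled aShh protein from a stem cell growth factor screen; measures binding of labelled protein to compounds printed on the slide; score merges feature fluorescence at 667 nm with signal-to-noise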
[8] = probe aNog binding to arrayed compounds – biochemical, biotinylated probe, 635/667 nm fluorescence, primary screen (AID 1115); settings: small-molecule microarray, higher = more signal;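 further: probe is biotinylated aNog protein used at 0.15 µg/mL for 1 h at 4 C; z-score combines 667 nm fluorescence of each spot with its signal to noise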
[9] = molecular target: Torsin-1A-interacting protein 1 (Homo sapiens) (UniProt Q5JTV8); assay: compound microarray binding of lysate hLAP1 – cell lysate, small-molecule microarray, COS7 lysate, 635/667 nm fluorescence, primary screen (AID 1116); settings: 635 nm fluorescence, higher = more signal
[10] = molecular target: Alpha-bungarotoxin (Bungarus multicinctus) (UniProt P60615); assay: compounds binding labelled alpha-BTX control protein – biochemical, small-molecule microarray, Alexa647 label, 635/667 nm fluorescence, artefact control for SMM control protein annotation, profiling panel (AID 1117); settings: alpha-BTX-A647 binding fluorescence, higher = more signal
Alpha-bungarotoxin (Bungarus multicinctus), sequence (P60615 whole entry, looked up): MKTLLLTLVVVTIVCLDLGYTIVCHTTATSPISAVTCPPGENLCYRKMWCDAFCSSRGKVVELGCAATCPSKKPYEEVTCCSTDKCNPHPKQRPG

Torsin-1A-interacting protein 1 (Homo sapiens), sequence (Q5JTV8 whole entry, looked up): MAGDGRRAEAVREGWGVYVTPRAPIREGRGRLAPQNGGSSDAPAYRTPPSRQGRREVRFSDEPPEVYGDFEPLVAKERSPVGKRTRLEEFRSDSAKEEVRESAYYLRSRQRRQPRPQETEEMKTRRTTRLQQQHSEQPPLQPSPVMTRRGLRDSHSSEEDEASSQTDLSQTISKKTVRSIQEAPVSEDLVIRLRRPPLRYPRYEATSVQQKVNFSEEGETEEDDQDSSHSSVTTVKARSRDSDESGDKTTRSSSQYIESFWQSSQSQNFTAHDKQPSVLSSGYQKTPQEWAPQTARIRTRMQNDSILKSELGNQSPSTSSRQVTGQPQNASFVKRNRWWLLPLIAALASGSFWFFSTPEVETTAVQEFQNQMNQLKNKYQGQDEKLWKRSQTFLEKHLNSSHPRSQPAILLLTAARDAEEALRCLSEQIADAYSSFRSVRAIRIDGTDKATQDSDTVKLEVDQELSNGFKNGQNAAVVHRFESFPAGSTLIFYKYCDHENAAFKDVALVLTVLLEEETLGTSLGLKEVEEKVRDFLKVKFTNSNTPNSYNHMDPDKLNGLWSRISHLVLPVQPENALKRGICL
Left-right determination factor 2 (Homo sapiens), sequence (O00292 whole entry, looked up): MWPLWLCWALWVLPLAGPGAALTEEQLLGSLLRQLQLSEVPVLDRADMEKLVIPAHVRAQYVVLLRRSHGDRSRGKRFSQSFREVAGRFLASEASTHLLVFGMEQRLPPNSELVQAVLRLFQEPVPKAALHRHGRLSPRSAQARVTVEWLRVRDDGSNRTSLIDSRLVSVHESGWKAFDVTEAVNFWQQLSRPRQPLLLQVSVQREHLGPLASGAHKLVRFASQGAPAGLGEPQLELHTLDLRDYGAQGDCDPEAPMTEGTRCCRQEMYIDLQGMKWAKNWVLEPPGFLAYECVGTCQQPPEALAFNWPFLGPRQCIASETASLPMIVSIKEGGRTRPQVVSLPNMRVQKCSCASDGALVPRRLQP

| Structure (SMILES) | composite z-score [1] | z-score [2] | composite z-score [3] | composite z-score [4] | composite z-score [5] | composite z-score [6] | composite z-score [7] | composite z-score [8] | composite z-score [9] | composite z-score [10] |
| --- | --- | --- | --- | --- | --- | --- | --- | --- | --- | --- |
| C=C(CCCC)C(=O)CC[C@@H](OC(=O)c1ccccc1-c1ccccc1C(=O)O)c1cccc(OCCO)c1 | 0.834 | -4.38 | 0.373 | -0.826 | -0.973 | -0.148 | -0.0709 | 0.468 | 2.19 | -0.14 |
| CCN(CC)c1ccc(N2CC=CC34O[C@@H]5/C=C\CCC(C)OC(=O)C5[C@H]3C(=O)N(CCO)[C@@H]4C2=O)cc1 (stereo not given in full) | 1.14 | -1.35 | -1.05 | -0.653 | -0.897 | -0.148 | 0.147 | -0.0503 | 2.67 | -0.699 |
| CCCC[C@@H]1C[C@H]1[C@@H](NC(=O)c1ccccc1)c1ccc(Cl)cc1 | -1.15 | -1.65 | -1.86 | 0.014 | 1.42 | -0.247 | -0.209 | 0.253 | 1.23 | -1.51 |
| COC(=O)[C@@]1(Cc2ccc(F)cc2)[C@H]2c3cc(C(=O)N4CCCC4)n(CCF)c3C[C@H]2CN1C(=O)c1ccccc1 | 1.13 | -1.43 | -0.359 | 2.74 | 1.32 | 1.04 | 1.79 | 2.99 | 2.42 | 0.602 |
| CC(C)(C)OC(=O)CC[C@]1(C(=O)NCCN2CCOCC2)N=C(c2ccc(OCCCO)cc2)O[C@H]1c1ccccc1 | 1.18 | 0.0186 | -0.103 | 1.78 | 0.598 | -0.0203 | -0.153 | 0.593 | -0.299 | 1.57 |
| COc1cc(CO)cc(I)c1O[C@H]1C=C(C(=O)NCCO)C[C@@H](N(CC2CCCCC2)C(=O)c2ccc(C(F)(F)F)cc2)[C@@H]1O | 1.15 | -1.54 | 0.402 | 0.0208 | -0.21 | -0.087 | -0.2 | -0.144 | 0.465 | -0.8 |
| O=C(CCCCCCC(=O)Nc1ccccc1)N/N=C/c1ccccc1 | -0.162 | -0.529 | 0.229 | -0.507 | -0.491 | -0.18 | 0.0224 | -0.216 | 0.255 | -0.454 |
| C=CCN1C(=O)[C@@]2(CCC(=O)OC(C)(C)C)N=C(c3ccc(OCCCO)cc3)O[C@H]2c2ccccc21 | 1.36 | -2.97 | 0.224 | 1.47 | 0.516 | 0.065 | 0.0048 | -0.226 | 0.144 | 0.916 |
| C[C@H]1C2=C3C(CC[C@H]4C(OCc5ccc(F)cc5C(F)(F)F)OC[C@](C)([C@@H]34)N(C(=O)OC(C)(C)C)C2)C(CO)C1CO (stereo not given in full) | 1.34 | -2.81 | -0.593 | 2.4 | 0.861 | 0.114 | 0.255 | -0.697 | 0.222 | 0.671 |
| COCCOC(=O)N1C(=O)[C@@]2(c3cc(C#CC4=CCCCC4)ccc31)[C@H](c1ccc(O)cc1)N1[C@H](c3ccccc3)[C@H](c3ccccc3)OC(=O)[C@H]1[C@@H]2C(=O)Nc1nc2ccccc2s1 | 0.909 | -0.598 | 0.494 | 1.81 | 0.0702 | -0.0654 | -0.066 | -0.482 | 1.12 | 1.21 |
| C=C[C@@H](C)[C@H](OC(=O)Nc1ccc(SC)cc1)c1ccc(OCCO)cc1 | -0.868 | 2.09 | -1.03 | -0.163 | 0.649 | 0.0423 | -0.206 | 1.41 | -0.111 | 0.0265 |
| CCCC=C(CCC)[C@@H](NP(=O)(c1ccccc1)c1ccccc1)c1ccc(C(F)(F)F)cc1 | 1.13 | -0.475 | 0.0293 | 0.0848 | -0.33 | 0.474 | 0.135 | -0.301 | 0.145 | 0.109 |
| COc1ccc([Si](C)(C)[C@@H]2[C@@H](CCO)O[C@]3(C(=O)N(Cc4cccc(N5C(=O)c6ccccc6Oc6ccccc65)c4)c4ccccc43)[C@H]2C)cc1 | 0.405 | -4.56 | -0.704 | 0.949 | 0.646 | -0.208 | -0.221 | -0.0641 | 0.0437 | -0.115 |
| CC(C)(C)N1CC=CC23O[C@@H]4C=CCOC(=O)[C@@H]4[C@H]2C(=O)N(CCCO)[C@@H]3C1=O (stereo not given in full) | -0.62 | 0.104 | -2.12 | -1.03 | 0.392 | -0.232 | -0.297 | -0.425 | 0.412 | -2.03 |
| [N-]=[N+]=Nc1ccccc1C[C@@]1(C(=O)O)N=C(c2ccc(OCCCO)cc2)O[C@@H]1c1ccccc1 | 1.3 | 1.34 | -0.862 | 1.73 | 0.294 | -0.0566 | 0.191 | 0.905 | 0.24 | 1.08 |
| Cc1ccc(F)cc1S(=O)(=O)N[C@@H]1CCN(Cc2ccc(Oc3ccccc3)cc2)C1 | -1.39 | -3.67 | 0.74 | -1.08 | -0.466 | -0.147 | -0.195 | -0.388 | -0.104 | 0.471 |
| CO[C@H]1O[C@H](CO)[C@@H](OC(=O)Nc2ccc(C(F)(F)F)cc2)[C@H](OC(=O)Nc2ccc3c(c2)OCO3)[C@H]1OC(=O)Nc1ccc2c(c1)OCO2 | 1.33 | -2.79 | 0.0746 | 1.84 | -0.367 | 0.0438 | 0.0437 | 0.925 | 2 | 0.648 |
| C[n+]1ccc(CCCO)cc1 | -0.225 | -0.125 | 0.0525 | -0.628 | 0.371 | -0.0462 | 0.475 | -0.253 | 1.26 | -0.739 |
| C=CC[C@@]1(C(=O)N2CCCCC2)N=C(c2ccc(OCCCO)cc2)O[C@@H]1c1ccccc1 | 0.305 | -1.91 | 0.106 | 0.506 | -0.185 | 0.141 | -0.0243 | 2.01 | 1.87 | 0.497 |
| COCCOC(=O)N1C(=O)[C@@]2(c3cc(C#CCNC(N)=O)ccc31)[C@H](C(=O)N1CCCCCCC1)[C@H]1C(=O)O[C@H](c3ccccc3)[C@H](c3ccccc3)N1[C@@H]2c1ccc(O)cc1 | 0.964 | -1.07 | 0.212 | 0.356 | -0.947 | -0.164 | -0.214 | -0.456 | 0.546 | 0.863 |
| C=CCN1C(=O)[C@@]2(O[C@@H](CCO)[C@H]([Si](C)(C)c3ccc(OC)cc3)[C@H]2C)c2cc(N3C(=O)c4ccccc4Oc4ccccc43)ccc21 | -0.719 | -5.16 | 0.163 | 1.4 | 0.927 | 0.0181 | -0.186 | 0.0061 | 0.669 | 0.328 |
| O=C(NC1CC1)[C@@H]1c2ccccc2C(=O)N(Cc2ccccc2)[C@H]1c1ccc(CO)cc1 | 0.511 | -0.89 | -1.25 | -0.564 | -0.648 | -0.148 | 0.0099 | 0.368 | 0.835 | 0.406 |
